# Measured values published in PubChem BioAssay (NCATS).
# Inconclusive results are not listed. Where a call stands in place of a potency, no number is given. Calls of active or inactive are those of the source. Calls come from the whole dose curve; as a rule, active = well fitted activation curve with a large enough effect in the repeat runs; inconclusive = weak or mixed curves; inactive = flat fitted curve, though single readings scatter.
# Test: qHTS assay for small molecule agonists of the antioxidant response element (ARE) signaling pathway measured by Nrf2-dependant transcriptional activity (AID 720636)
# Conditions: ARE-luc HepG2, Nrf2 luciferase reporter, 16 h; series mostly up to 92.4 µM
# Source text: National Center for Advancing Translational Sciences [NCATS] NIH Chemical Genomics Center [NCGC] U.S. Environmental Protection Agency [EPA] National Institutes of Environmental Health Sciences [NIEHS] National Toxicology Program [NTP] Assay Overview: The antioxidant response element (ARE) signaling pathway plays an important role in the cellular anti-oxidant defense. Exposure to stressors which are exogenous like ionizing radiations, chemicals, U-V light, and endogenous like cell signaling, metabolic processes or inflammation, reactive oxygen species (ROS), can induce oxidative stress in the cells. Oxidative stress has been implicated in the pathogenesis of a variety of diseases ranging from cancer to neurodegeneration. ARE-luc HepG2 cell line (Simmons et al., Current Chemical Genomics, 5:1-12, 2011) has been used for identifying the chemicals that induce oxidative stress. The cell line has an Nrf2-responsive luciferase reporter gene that has been engineered to measure Nrf2-dependant transcriptional activity.
# Assay Protocol Summary: For measuring ARE induction; 2,000 ARE-luc HepG2 cells in 5 uL of assay medium containing 1% dialyzed FBS per well were dispensed into white wall/solid bottom 1536-well plates using a Flying Reagent Dispenser (FRD) (Aurora Discovery). The assay plates were incubated for 6 hr at 37 C to allow cell attachment to the well bottom, followed by the transfer of 23 nL compound or DMSO vehicle by a pin tool (Kalypsys). The plates were incubated for 16 hr at 37 C and 5% CO2, followed by the addition of 5 uL of ONE-GloTM luciferase reagent (Promega) into each well using FRD. After 30 min room temperature incubation, plates were read on a ViewLux plate reader (PerkinElmer).
# Potency is the fitted concentration of half-maximal effect.
row,SMILES,Potency
1,Cc1cc(C)c(N)c(Cl)c1,inactive
2,NC(=O)Cc1cccc2ccccc12,inactive
3,c1cc2ccc3ccc4ccc5cccc6c(c1)c2c3c4c56,inactive
4,OCCC(F)(F)C(F)(F)C(F)(F)C(F)(F)C(F)(F)C(F)(F)C(F)(F)C(F)(F)F,inactive
5,C=CC(=O)NC(C)(C)CS(=O)(=O)O,inactive
6,CCCCCCCCCc1ccccc1,inactive
7,O=C(Cl)c1cc(Cl)cc(Cl)c1,inactive
8,C/C(=C\C(C)CC(C)CC(C)C)C1CC(=O)OC1=O (stereo not given),inactive
9,C[C@]12CCC(=O)C=C1CC[C@@H]1[C@@H]2[C@@H](O)C[C@]2(C=O)[C@@H](C(=O)CO)CC[C@@H]12,inactive
10,C=C(C)C(=O)OCCCCCCCCCCCC,inactive
11,CCCCCCCCCC(C)=O,inactive
12,CC(=O)N(CCN(C(C)=O)C(C)=O)C(C)=O,inactive
13,C1CCC2(CCCCO2)OC1,inactive
14,C=C[Si](OCCOC)(OCCOC)OCCOC,inactive
15,Oc1ccc(C(c2ccc(O)cc2)C(Cl)(Cl)Cl)cc1,inactive
16,C=C(C)C(=O)OCCCCCCCCCCCCCCCC,inactive
17,CO[Si](OC)(OC)c1ccccc1,inactive
18,CC(C)(C)C1CCC(O)CC1 (stereo not given),inactive
19,O=[N+]([O-])C(CO)(CO)CO,inactive
20,CC(C)Cc1c(C(=O)O)c(C(F)F)nc(C(F)(F)F)c1C1=NCCS1,inactive

row,SMILES,Potency
1,CCCCCCC(O)CCCCCCCCCCC(=O)O (stereo not given),inactive
2,CC1(C)C(C=C(Cl)Cl)[C@H]1C(=O)OCc1cccc(Oc2ccccc2)c1 (stereo not given in full),inactive
3,O=C(O)CN(CCO)CCN(CC(=O)O)CC(=O)O,inactive
4,CCCOC(=O)NCCCN(C)C,inactive
5,C=CCCCCCCCCC=O,inactive
6,CCOCCOCCOCC,inactive
7,CNc1nc(=O)n(C2CCCCC2)c(=O)n1C,inactive
8,OC1CCC(C2CCCCC2)CC1 (stereo not given),inactive
9,CCCCCCCCCCCCCCO,inactive
10,CCCCCCOCCOCCO,inactive
11,NN(c1ccccc1)c1ccccc1,inactive
12,COC(OC)(C(=O)c1ccccc1)c1ccccc1,inactive
13,CCCCCCCCCCCCCCCCCC(N)=O,inactive
14,CCCCOCCOCCO,inactive
15,C=CC(=O)OCCOCC(CC)(COCCOC(=O)C=C)COCCOC(=O)C=C,21.7 µM (active)
16,CCCCC(CC)COP(=O)(O)OCC(CC)CCCC (stereo not given),inactive
17,CCCCCCCCCCCCCCCCCC#N,inactive
18,Nc1c(N=Nc2ccc(S(=O)(=O)CCOS(=O)(=O)O)cc2)c(S(=O)(=O)O)cc2cc(S(=O)(=O)O)c(N=Nc3ccc(S(=O)(=O)CCOS(=O)(=O)O)cc3)c(O)c12,inactive
19,CCCCCCCCCCCCCCN,inactive
20,Nc1cc(Cl)c(O)c(Cl)c1,68.6 µM (active)
